Screening data from PubChem BioAssay.
Most compounds without a hit are left out; they make up all but 8.7% or so of the library.
VACV mCherry inh – inhibitors of vaccinia virus infection (mCherry reporter signal); 310,000 compounds, 0.63% hits; AID 720579; Vaccinia virus mCherry reporter infection, fluorescence; Potency, µM (doses to about 36.5 µM), hits mostly inhibitors; calls by dose curve; tested in A549 cells; also: nearly all actives have a fitted effect of over 35% in size
Pf growth 48h – inhibits P. falciparum growth in the first generation, 48 h | 310,000 compounds, 5.9% hits | Potency, µM (titrated, usually from 28.7 µM), usual class: inhibitors | P. falciparum luciferase growth in erythrocytes, 48 h
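Compounds are pin-transferred into medium, infected erythrocytes (2% hematocrit, 0.1% parasitemia final) are added, and plates sit one parasite generation at 37 C in 5% CO2. Detection reagent is then added and luminescence measured.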
AMA1 RON2 block – inhibitors of Plasmodium falciparum AMA1-RON2 interaction | AlphaScreen AMA1-biotinylated RON2 peptide binding | Potency, µM (doses to about 58.2 µM), actives largely listed as inhibitors | 360,000 compounds, 0.2% hits | AID 720542; also: nearly all actives have a fitted effect of over 45% in size
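AMA1 (3D7) with his tag at 25 nM final met compounds first, then biotinylated RON2 peptide at 25 nM; detection used donor plus acceptor beads, 10 µg/mL apiece, read by AlphaScreen after 30 min at room temperature.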
Pf growth 96h – P. falciparum growth inhibition at 96 hour, primary screen for plastid delayed-death inhibitors | AID 504834 | P. falciparum luciferase reporter growth, 96 h | 320,000 compounds, 6.9% hits | Potency, µM (top dose mostly 28.7 µM), actives largely listed as inhibitors
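96 h incubation, 37 C, 5% CO2, of luciferase-reporter P. falciparum-infected RBCs (2% hematocrit, 0.05% parasitemia final) with test compounds; endpoint luminescence.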
VACV Venus inh – vaccinia inhibition (Venus reporter); AID 720580; Vaccinia virus Venus reporter expression, fluorescence; Potency, µM (titrated, usually from 36.5 µM), most hits filed as inhibitors; 330,000 compounds, 0.46% hits; calls by dose curve; tested in A549 cells; also: nearly all actives have a fitted effect of over 30% in size
Numbers stand for hits; . = inactive; ? = inconclusive; / = not tested or not shown; [ ] = another dose, or the depositor's remark. Unless noted, calls follow the shape of the dose curve; as a rule, active = well fitted curve in the direction sought with a large enough effect; inconclusive = small, poorly fitted or top-dose-only effect, or another doubt; inactive = no such curve, though single readings can be large; an effect the other way counts as inactive or inconclusive.

SMILES	VACV mCherry inh	Pf growth 48h	AMA1 RON2 block	Pf growth 96h	VACV Venus inh
COc1ccc(C(CNC(=O)c2ccc(NS(=O)(=O)c3ccc(F)cc3)cc2)N2CCOCC2)cc1 (configuration not stated)	.	?	.	?	.
CCN1CCCC1CNC(=O)c1cc2c(C)nc3ccccc3c2o1 (configuration not stated)	.	9.3µM	.	?	.
CCOC(=O)c1c(C)oc2c1cc(NS(=O)(=O)c1ccc(C)cc1)c1ccccc12	.	/	/	/	.
O=C(NC1CCCC1)C(c1ccc(F)cc1)N(Cc1ccc(F)cc1)C(=O)c1ccn[nH]1 (configuration not stated)	.	.	.	.	.
CCN(CC)CCNC(=O)c1ccc(NC(=O)c2ccc(S(=O)(=O)N3CCCCCC3)cc2)cc1	.	1.7µM	.	?	?
O=C(O[C@H]1[C@H](Cc2ccccc2)NS(=O)(=O)[C@H]2CC3C=C[C@]12O3)c1ccc(Br)cc1	.	/	/	/	.
CC(C)c1ccc(OCC(O)CNC(C)c2ccccc2)cc1 (configuration not stated)	?	4.7µM	.	?	?
Cc1cc(=O)oc2c3c(cc(OCC(=O)NCc4ccccc4)c12)OC(C)(C)CC3	.	?	.	12µM	.
CCn1ccc2cc(S(=O)(=O)N3CCCN(C(=O)Nc4cc(Cl)ccc4C)CC3)ccc21	.	/	/	/	.
Clc1ccc(-c2csc(=Nc3cccnc3)n2CCCn2ccnc2)cc1Cl	?	12µM	.[2.32 µM]	4.7µM	?
Cc1c(CN(C)Cc2cn(C)nc2-c2ccccc2F)[nH]c2ccccc12	.	.	.	3.7µM	.
OCC[n+]1ccc(/C=C/c2c[nH]c3ccccc23)cc1	.	0.586µM	.	?	.
CCC(C)NC(=O)CCC(=O)OC1O[C@H]2OC3(C)CC[C@H]4[C@H](C)CCC(C1C)C24OO3 (some centres not stated)	/	.	.	.	/
COc1ccc(C)cc1NC(=O)c1ccc2c(c1)CCN2S(=O)(=O)c1ccc(Cl)cc1	.	/	/	/	.
C(=C\c1cnc2ccccc2n1)/c1ccc2c(c1)OCO2	.	/	/	/	.
COc1cccc(-c2c(-c3cc(OC)cc(OC)c3)n(C)c3ccc(-c4cccc5[nH]ccc45)cc23)c1	.	1.9µM	.	?	.
O=C(CN1C2CCCC1CC(NC(=O)c1ccccc1)C2)Nc1nccs1 (configuration not stated)	/	?	.	9.3µM	/
COC(=O)[C@@H]1C[C@@]2(O)[C@H](O)[C@H](O)[C@H](O)C[C@H]2N1Cc1ccccc1OS(=O)(=O)c1ccc(C)cc1	.	.	.	.	.
COc1ccccc1-c1nc2c(c(SCC(=O)N3CCCCC3)n1)Cc1c(CO)cnc(C)c1O2	/	10.4µM	.	1.65µM	/
O=C(OCc1ccccc1Cl)c1ccc(-c2nnn(Cc3ccccc3Cl)n2)cc1	.	/	/	/	.
COc1cc(O)c(C(CC(=O)N2CCCCC2)c2ccc(N(C)C)cc2)c(OC)c1 (configuration not stated)	.	.	.	.	.
Cc1ccc(-n2c(N)c(-c3nc4ccccc4n3C)sc2=S)cc1	/	1.47µM	.	.	/
CC1(C(=O)N2CCC(CC3CC(c4cccc(Br)c4)=NO3)(C(=O)NCC3CCCCC3)CC2)CC1 (configuration not stated)	.	?	.	2.9µM	?
COC(=O)CSC1=C(C#N)C(c2ccc(C(C)C)cc2)CC(=O)N1 (configuration not stated)	.	/	.	.	.
Cc1cccc(-c2nc3c(c(SCC(=O)N4CCOCC4)n2)Cc2c(CO)cnc(C)c2O3)c1	.	5.86µM	.	.	.
SMILES	VACV mCherry inh	Pf growth 48h	AMA1 RON2 block	Pf growth 96h	VACV Venus inh
Cc1cc(C)cc(NC(=O)CSCc2cc(=O)c3cc(Cl)ccc3[nH]2)c1	.	/	/	/	.
CCOc1ccc(NC(=O)c2cc(=O)c3cc(CC)ccc3o2)cc1	.	/	/	/	.
COc1ccc(C2Nc3ccccc3-c3nnc(SC)nc3O2)cc1C (configuration not stated)	.	/	/	/	.
COc1ccccc1NC(=O)c1cnc2n(c1=O)CCS2	.	.	.	?	.
CCCc1cc(C(=O)Nc2c(C)nn(Cc3ccc(Cl)c(Cl)c3)c2C)no1	.	/	/	/	.
Cc1cccc(CCNC(=O)COc2cc(=O)n(C)c3ccccc23)c1	.	.	.	10µM	.
CC1(C)Cc2ccccc2-c2nnc(-c3cccnc3)n21	.	2.33µM	.	/	.
Cc1ccc(-c2nnn(CC(=O)N(CC3CCCO3)C(C(=O)NC3CCCC3)c3ccc(F)cc3)n2)o1 (configuration not stated)	.	12µM	.	/	.
COC(=O)CSc1nnc(CNC(=O)c2ccc(S(=O)(=O)N3CCCCC3)cc2)n1C	/	.	.	1.47µM	/
Cc1cccc(NC(=O)COC(=O)c2cc(C)n(C3CC3)c2C)c1	/	9.3µM	.	?	/
COc1ccc(C(=O)CSc2nnc(-c3ccco3)n2C)cc1	.	.	.	/	.
CN(C)S(=O)(=O)c1ccc2c(c1)C(=NNC(N)=O)c1cc(S(=O)(=O)N(C)C)ccc1-2	/	.	.	.	/
COCCn1c(=NC(=O)c2ccc(S(=O)(=O)N3CCOCC3)cc2)sc2cc(S(N)(=O)=O)ccc21	.	?	.	8.3µM	.
Cc1cc(C)c(S(=O)(=O)N(CC(=O)N2CCOCC2)C2CCCCC2)c(C)c1	/	?	.	?	/
COc1cc(=O)n2c(c1C(=O)NCc1ccco1)CCN(Cc1ccc3ccccc3c1)CC2	.	/	/	/	.
CC(C)CC1c2[nH]c3ccccc3c2CCN1CCCn1cccn1 (configuration not stated)	?	?	.	13.1µM	.
CCCCn1c2nc3ccccc3nc2c2c(=O)n(CC(C)C)cnc21	.	/	.	/	.
O=C(C[n+]1ccccc1Cl)c1cccc([N+](=O)[O-])c1	.	/	/	/	.
NC(=O)C1(N2CCCCC2)CCN(CC(=O)Nc2cc(Cl)ccc2Cl)CC1	/	12µM	.	.	/
CC(=O)c1ccc(OCC(O)Cn2nnc3ccccc32)cc1 (configuration not stated)	.	7.38µM	.	.	.
CC(CCc1ccccc1)NC(=O)Cn1c(=O)nc(-c2ccccc2)c2cc(Cl)ccc21 (configuration not stated)	.	/	/	/	.
Clc1ccc(CNc2ncnc3nc[nH]c23)cc1	?	/	/	/	.
Cn1c(-c2ccc(N)cc2)nc2ccccc21	.	.	.	.	.
CCC1Oc2ccc(C)cc2N(CC(=O)NCc2ccc(OC)cc2)C1=O (configuration not stated)	.	/	/	/	.
CC(Oc1ccc(Cl)cc1Cl)c1nc(-c2ccc(NC(=O)c3ccncc3)cc2)no1 (configuration not stated)	/	15µM	.	9.3µM	/
Cc1ccc(NC(=O)CSc2nnc3ccc4ccccc4n23)cc1	.	/	/	/	.
Cc1ccc2c(c1)c1c3n2CCN(CC(N)=O)C3CCC1 (configuration not stated)	?	13µM	.	.	.
Cc1ccc(NC(=O)/C(C#N)=C/c2ccccc2Cl)cc1C	.	/	/	/	.
CCOC(=O)c1c(CN2CCCCC2)n(C)c2ccc(OC)c(S(=O)(=O)c3ccccc3)c12	/	10µM	.	7.4µM	.
